# Results published in publication PMC7862700, “An all-to-all approach to the identification of sequence-specific readers for epigenetic DNA modifications on cytosine”.
# How the values were obtained:
# Experiment in all cases: DAPPL (digital affinity profiling via proximity ligation, sequencing); 10 mM Tris-HCl pH 7.5, 50 mM NaCl, 1 mM DTT, 4% glycerol, room temperature, 30 min; GST-TFs on glutathione beads, 16-mer random dsDNA library, 0.1% formaldehyde crosslink after washing; high values mean tight binding
# [1] = biological target: T1, FLI1 (Homo sapiens, UniProt Q01543 1-452); settings: protein: recombinant; tags: N-terminal GST; dsDNA, one strand shown
# T1 sequence: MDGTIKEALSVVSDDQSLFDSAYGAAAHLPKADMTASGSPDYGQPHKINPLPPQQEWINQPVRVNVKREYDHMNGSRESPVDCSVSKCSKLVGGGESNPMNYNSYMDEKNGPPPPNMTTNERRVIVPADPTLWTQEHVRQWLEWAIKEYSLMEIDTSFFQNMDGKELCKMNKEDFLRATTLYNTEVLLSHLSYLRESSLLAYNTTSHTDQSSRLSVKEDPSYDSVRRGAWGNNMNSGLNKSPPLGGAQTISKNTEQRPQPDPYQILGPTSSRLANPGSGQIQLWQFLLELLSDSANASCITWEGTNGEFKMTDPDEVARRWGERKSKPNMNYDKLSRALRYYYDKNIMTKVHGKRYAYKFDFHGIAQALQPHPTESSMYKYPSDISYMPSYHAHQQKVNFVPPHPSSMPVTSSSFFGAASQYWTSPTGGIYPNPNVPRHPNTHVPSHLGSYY
# How it was run: (§1)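 A tag-only sample was pooled with DNA-barcoded human transcription factors that had been expressed in yeast as GST fusions and captured on glutathione beads. The pools were incubated for 30 min at room temperature with 200 nmole of a random double-stranded 16-mer DNA library in Tris/NaCl/DTT/glycerol buffer, then washed, crosslinked with 0.1% formaldehyde, proximity-ligated (BsaI/T4 ligase, 1 h, 37 °C), PCR-amplified and sequenced on an Illumina NextSeq500. Binding signal is each hexamer's read frequency for a factor divided by its frequency for the tag-only sample.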
# [2] = biological target: T2, ELK1 (Homo sapiens, UniProt P19419 1-428); settings: protein: recombinant; tags: N-terminal GST; dsDNA, one strand shown
# T2 sequence: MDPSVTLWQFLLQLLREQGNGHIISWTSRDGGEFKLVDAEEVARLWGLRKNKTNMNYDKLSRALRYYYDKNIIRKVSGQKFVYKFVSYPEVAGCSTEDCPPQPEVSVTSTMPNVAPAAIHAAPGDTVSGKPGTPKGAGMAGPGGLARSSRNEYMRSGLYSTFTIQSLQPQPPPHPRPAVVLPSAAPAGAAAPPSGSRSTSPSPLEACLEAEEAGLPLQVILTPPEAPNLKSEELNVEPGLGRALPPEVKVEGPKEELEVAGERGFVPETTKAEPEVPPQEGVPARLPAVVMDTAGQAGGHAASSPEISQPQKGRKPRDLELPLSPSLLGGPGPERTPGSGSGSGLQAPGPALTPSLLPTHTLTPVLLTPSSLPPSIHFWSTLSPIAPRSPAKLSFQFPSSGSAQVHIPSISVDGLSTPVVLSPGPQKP
# How it was run: as §1
# [3] = biological target: T3, GABPA (Homo sapiens, UniProt Q06546 1-454); settings: protein: recombinant; tags: N-terminal GST; dsDNA, one strand shown
# T3 sequence: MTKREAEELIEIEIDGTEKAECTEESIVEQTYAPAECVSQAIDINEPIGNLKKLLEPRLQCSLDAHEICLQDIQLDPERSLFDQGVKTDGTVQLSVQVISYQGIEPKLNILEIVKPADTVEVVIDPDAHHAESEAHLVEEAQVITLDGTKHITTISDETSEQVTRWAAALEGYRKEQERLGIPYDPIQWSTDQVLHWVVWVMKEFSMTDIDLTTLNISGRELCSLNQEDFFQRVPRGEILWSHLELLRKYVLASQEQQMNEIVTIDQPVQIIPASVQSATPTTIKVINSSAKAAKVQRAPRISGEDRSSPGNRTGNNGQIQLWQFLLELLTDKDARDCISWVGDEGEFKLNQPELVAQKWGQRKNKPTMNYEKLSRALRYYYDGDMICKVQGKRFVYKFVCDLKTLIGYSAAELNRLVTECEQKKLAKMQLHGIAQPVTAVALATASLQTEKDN
# How it was run: as §1
# [4] = biological target: T4, ERG (Homo sapiens, UniProt P11308 1-479); settings: protein: recombinant; tags: N-terminal GST; dsDNA, one strand shown
# T4 sequence: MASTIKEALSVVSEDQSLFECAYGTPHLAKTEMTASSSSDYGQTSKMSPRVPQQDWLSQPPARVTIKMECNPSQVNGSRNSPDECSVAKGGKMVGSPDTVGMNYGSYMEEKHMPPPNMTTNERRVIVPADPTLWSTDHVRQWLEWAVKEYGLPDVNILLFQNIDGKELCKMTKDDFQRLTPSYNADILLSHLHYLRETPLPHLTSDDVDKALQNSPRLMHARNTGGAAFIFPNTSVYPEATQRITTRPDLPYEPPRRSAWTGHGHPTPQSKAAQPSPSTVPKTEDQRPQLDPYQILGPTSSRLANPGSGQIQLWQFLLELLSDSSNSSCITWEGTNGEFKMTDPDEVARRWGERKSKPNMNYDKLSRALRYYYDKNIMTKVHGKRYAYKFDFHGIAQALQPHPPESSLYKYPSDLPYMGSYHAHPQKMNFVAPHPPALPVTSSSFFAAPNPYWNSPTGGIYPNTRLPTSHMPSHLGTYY
# How it was run: as §1
# [5] = biological target: ELF1 (Homo sapiens, UniProt P32519 1-619); settings: protein: recombinant; tags: N-terminal GST; dsDNA, one strand shown
# Sequence of ELF1 (P32519 whole entry): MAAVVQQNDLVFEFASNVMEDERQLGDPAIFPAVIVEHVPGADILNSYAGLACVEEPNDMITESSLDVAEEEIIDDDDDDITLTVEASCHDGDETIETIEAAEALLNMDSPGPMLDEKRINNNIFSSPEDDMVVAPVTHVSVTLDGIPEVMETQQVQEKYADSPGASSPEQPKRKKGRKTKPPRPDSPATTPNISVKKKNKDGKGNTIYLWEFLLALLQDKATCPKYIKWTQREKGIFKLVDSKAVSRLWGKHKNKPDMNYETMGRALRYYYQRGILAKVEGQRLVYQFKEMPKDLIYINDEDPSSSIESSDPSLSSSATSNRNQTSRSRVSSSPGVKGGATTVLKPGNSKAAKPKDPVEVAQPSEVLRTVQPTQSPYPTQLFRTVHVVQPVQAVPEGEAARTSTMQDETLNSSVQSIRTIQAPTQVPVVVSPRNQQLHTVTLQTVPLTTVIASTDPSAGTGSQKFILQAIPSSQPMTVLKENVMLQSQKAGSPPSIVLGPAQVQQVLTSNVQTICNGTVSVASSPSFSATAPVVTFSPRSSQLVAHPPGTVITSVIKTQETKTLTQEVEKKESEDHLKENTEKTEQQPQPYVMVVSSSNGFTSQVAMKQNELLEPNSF
# How it was run: as §1
# [6] = biological target: T5, EHF (Homo sapiens, UniProt Q9NZC4 1-300); settings: protein: recombinant; tags: N-terminal GST; dsDNA, one strand shown
# T5 sequence: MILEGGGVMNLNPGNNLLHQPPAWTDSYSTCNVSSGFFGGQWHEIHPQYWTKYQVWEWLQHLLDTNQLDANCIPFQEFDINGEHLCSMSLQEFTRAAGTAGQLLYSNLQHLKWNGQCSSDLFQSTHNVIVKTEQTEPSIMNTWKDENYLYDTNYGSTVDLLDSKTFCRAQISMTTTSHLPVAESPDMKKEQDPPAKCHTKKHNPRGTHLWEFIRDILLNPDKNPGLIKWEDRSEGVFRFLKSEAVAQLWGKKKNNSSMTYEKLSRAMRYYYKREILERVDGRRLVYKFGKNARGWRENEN
# How it was run: as §1
# [7] = biological target: SPI1 (Homo sapiens, UniProt P17947 1-270); settings: protein: recombinant; tags: N-terminal GST; dsDNA, one strand shown
# How it was run: as §1
# [8] = biological target: SPIB (Homo sapiens, UniProt Q01892 1-262); settings: protein: recombinant; tags: N-terminal GST; dsDNA, one strand shown
# Sequence of SPIB (Q01892 whole entry): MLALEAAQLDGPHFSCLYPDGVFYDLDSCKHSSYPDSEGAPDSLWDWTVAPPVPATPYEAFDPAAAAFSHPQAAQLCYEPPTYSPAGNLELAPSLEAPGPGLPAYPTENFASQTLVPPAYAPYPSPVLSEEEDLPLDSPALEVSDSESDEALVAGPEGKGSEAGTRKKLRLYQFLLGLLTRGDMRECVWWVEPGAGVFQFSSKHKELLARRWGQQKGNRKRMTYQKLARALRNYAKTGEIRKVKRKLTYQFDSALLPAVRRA
# How it was run: as §1
# [9] = biological target: T6, ELK3 (Homo sapiens, UniProt P41970 1-407); settings: protein: recombinant; tags: N-terminal GST; dsDNA, one strand shown
# T6 sequence: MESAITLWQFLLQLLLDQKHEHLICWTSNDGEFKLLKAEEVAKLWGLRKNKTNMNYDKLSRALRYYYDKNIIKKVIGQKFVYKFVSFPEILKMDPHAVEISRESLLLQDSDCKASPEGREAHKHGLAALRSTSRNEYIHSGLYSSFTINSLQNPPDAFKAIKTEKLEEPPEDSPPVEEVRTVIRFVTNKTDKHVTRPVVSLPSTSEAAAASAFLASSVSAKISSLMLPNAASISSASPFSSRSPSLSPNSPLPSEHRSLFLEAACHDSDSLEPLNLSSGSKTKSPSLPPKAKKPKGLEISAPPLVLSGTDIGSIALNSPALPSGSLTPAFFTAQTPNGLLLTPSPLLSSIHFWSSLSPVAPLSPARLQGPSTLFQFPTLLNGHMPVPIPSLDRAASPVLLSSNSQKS
# How it was run: as §1
# [10] = biological target: T7, FEV (Homo sapiens, UniProt Q99581 1-238); settings: protein: recombinant; tags: N-terminal GST; dsDNA, one strand shown
# T7 sequence: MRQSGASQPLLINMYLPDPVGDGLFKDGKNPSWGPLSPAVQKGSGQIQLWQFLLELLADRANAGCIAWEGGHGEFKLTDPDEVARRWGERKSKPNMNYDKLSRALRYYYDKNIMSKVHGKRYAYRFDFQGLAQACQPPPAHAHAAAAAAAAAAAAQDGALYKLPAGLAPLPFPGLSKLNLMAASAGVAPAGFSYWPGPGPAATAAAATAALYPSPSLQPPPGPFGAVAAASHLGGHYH
# How it was run: as §1
# [11] = biological target: ETV5 (Homo sapiens, UniProt P41161 1-510); settings: protein: recombinant; tags: N-terminal GST; dsDNA, one strand shown
# Sequence of ETV5 (P41161 whole entry): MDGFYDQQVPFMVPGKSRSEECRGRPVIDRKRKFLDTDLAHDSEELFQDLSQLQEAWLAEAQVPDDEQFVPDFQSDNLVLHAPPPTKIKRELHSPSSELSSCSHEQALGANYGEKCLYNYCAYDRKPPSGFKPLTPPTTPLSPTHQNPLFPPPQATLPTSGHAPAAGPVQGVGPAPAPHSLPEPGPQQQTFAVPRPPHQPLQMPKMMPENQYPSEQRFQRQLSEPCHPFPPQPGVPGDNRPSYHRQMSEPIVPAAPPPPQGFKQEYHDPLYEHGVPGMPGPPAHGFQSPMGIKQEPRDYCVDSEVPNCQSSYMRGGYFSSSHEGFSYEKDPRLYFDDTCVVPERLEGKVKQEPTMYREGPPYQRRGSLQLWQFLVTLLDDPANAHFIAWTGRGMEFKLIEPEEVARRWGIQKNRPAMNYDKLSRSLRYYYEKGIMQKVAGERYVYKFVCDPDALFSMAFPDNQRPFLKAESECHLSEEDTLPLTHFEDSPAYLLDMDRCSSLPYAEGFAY
# How it was run: as §1
# [12] = biological target: HSF1 (Homo sapiens, UniProt Q00613 1-529); settings: protein: recombinant; tags: N-terminal GST; chain copies: 3; dsDNA, one strand shown
# Sequence of HSF1 (Q00613 whole entry): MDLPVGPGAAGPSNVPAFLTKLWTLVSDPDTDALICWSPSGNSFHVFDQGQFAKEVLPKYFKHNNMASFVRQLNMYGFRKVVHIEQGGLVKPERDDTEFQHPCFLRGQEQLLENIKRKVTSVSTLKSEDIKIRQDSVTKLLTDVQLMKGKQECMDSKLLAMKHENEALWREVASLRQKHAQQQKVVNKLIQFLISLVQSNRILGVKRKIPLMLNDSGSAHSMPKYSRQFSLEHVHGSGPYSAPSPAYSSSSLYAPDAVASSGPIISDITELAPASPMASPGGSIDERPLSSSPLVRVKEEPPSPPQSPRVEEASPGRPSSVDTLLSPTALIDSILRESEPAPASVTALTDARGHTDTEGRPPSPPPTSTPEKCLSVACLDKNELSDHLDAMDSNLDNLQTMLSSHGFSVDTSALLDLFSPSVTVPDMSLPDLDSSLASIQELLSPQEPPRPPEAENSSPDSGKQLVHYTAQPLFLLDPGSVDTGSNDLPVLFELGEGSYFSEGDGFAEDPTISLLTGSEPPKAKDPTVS
# How it was run: as §1
# [13] = biological target: T8, SPIC (Homo sapiens, UniProt Q8N5J4 1-248); settings: protein: recombinant; tags: N-terminal GST; dsDNA, one strand shown
# T8 sequence: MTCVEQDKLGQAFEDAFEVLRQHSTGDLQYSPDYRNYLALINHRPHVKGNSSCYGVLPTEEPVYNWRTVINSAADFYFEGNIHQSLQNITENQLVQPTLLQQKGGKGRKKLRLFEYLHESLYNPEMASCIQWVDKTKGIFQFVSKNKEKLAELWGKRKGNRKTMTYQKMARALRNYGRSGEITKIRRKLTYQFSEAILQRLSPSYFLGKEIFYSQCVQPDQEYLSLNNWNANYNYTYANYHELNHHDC
# How it was run: as §1
# [14] = biological target: ELF4 (Homo sapiens, UniProt Q99607 1-663); settings: protein: recombinant; tags: N-terminal GST; dsDNA, one strand shown
# Sequence of ELF4 (Q99607 whole entry): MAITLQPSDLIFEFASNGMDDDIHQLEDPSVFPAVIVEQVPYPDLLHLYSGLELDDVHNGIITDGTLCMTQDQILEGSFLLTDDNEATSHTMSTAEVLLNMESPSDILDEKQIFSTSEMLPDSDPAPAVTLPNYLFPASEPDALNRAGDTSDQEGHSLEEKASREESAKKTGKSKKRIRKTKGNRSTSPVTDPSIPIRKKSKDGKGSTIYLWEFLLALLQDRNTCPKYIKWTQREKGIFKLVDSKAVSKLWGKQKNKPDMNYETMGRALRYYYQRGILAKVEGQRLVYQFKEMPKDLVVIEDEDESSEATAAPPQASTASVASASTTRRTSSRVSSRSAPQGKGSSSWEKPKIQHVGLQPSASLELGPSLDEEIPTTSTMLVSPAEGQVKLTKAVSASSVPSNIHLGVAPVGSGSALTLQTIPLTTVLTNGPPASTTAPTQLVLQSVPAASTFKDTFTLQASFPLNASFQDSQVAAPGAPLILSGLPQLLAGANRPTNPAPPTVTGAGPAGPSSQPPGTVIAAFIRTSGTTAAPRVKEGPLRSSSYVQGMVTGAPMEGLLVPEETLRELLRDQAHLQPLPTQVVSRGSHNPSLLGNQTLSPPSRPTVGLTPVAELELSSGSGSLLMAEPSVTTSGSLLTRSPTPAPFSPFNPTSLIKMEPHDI
# How it was run: as §1
# [15] = biological target: T9, ELK4 (Homo sapiens, UniProt P28324-2 1-405); settings: protein: recombinant; tags: N-terminal GST; dsDNA, one strand shown
# T9 sequence: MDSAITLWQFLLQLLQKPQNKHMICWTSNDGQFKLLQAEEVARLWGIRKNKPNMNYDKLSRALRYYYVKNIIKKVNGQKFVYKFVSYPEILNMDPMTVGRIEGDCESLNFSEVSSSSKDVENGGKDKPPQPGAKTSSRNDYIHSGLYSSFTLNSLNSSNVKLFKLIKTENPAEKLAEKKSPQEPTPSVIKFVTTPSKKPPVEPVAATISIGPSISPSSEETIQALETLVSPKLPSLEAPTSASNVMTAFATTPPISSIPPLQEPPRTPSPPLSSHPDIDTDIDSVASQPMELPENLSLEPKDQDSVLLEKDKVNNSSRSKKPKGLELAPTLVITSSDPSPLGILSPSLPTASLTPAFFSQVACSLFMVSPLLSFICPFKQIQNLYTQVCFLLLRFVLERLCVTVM
# How it was run: as §1
# [16] = biological target: T10, ETV2 (Homo sapiens, UniProt O00321 1-342); settings: protein: recombinant; tags: N-terminal GST; dsDNA, one strand shown
# T10 sequence: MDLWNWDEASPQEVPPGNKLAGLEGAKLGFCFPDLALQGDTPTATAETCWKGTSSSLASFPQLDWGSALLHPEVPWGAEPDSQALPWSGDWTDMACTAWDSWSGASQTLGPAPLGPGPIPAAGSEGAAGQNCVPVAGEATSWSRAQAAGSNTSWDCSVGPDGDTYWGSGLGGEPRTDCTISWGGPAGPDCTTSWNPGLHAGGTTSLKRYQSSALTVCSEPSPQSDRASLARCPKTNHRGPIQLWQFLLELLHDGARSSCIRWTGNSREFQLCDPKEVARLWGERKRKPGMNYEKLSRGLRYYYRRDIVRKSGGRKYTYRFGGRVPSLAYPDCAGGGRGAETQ
# How it was run: as §1
# [17] = biological target: T11, ELF3 (Homo sapiens, UniProt P78545 1-371); settings: protein: recombinant; tags: N-terminal GST; dsDNA, one strand shown
# T11 sequence: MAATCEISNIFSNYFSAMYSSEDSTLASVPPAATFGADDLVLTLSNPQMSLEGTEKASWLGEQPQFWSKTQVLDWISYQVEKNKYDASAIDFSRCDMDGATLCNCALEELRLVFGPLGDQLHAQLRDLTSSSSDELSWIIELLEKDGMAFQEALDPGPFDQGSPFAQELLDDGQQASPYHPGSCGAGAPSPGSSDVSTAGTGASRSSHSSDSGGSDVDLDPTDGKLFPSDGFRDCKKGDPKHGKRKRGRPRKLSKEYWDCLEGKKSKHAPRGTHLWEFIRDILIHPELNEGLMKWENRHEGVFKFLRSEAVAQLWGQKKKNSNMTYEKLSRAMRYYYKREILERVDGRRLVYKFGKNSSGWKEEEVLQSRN
# How it was run: as §1
# [18] = biological target: CRX (Homo sapiens, UniProt O43186 1-299); settings: protein: recombinant; tags: N-terminal GST; dsDNA, one strand shown
# Sequence of CRX (O43186 whole entry): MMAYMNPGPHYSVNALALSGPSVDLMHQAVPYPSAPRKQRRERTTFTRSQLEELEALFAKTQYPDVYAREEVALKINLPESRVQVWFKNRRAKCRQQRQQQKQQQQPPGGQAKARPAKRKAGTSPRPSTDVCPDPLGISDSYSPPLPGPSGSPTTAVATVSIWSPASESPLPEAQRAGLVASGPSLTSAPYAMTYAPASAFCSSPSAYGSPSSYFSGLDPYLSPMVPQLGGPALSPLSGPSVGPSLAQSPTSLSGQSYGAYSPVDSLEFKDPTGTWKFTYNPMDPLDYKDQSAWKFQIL
# How it was run: as §1
# [19] = biological target: ETV1 (Homo sapiens, UniProt P50549 1-477); settings: protein: recombinant; tags: N-terminal GST; dsDNA, one strand shown
# Sequence of ETV1 (P50549 whole entry): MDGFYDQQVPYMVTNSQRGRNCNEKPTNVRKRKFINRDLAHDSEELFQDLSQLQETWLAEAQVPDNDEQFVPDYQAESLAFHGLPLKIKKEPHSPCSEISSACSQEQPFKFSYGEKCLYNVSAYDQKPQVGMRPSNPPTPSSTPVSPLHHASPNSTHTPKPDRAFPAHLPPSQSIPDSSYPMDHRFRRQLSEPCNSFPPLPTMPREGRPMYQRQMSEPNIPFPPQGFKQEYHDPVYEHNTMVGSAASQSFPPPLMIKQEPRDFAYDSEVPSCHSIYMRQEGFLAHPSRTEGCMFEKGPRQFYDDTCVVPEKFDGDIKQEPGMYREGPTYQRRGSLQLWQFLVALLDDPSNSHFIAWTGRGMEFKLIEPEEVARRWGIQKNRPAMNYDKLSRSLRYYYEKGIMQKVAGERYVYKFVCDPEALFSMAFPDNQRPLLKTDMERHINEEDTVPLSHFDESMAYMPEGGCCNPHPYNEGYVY
# How it was run: as §1
sequence,measurement,setting,value
CAATAA,binding signal,[1],"1.12 fold enrichment (6-mer frequency, TF over GST control)"
same,binding signal,[2],"1.07 fold enrichment (6-mer frequency, TF over GST control)"
same,binding signal,[3],"1.25 fold enrichment (6-mer frequency, TF over GST control)"
same,binding signal,[4],"1.13 fold enrichment (6-mer frequency, TF over GST control)"
same,binding signal,[5],"1.13 fold enrichment (6-mer frequency, TF over GST control)"
same,binding signal,[6],"1.15 fold enrichment (6-mer frequency, TF over GST control)"
same,binding signal,[7],"1.14 fold enrichment (6-mer frequency, TF over GST control)"
same,binding signal,[8],"1.11 fold enrichment (6-mer frequency, TF over GST control)"
same,binding signal,[9],"1.2 fold enrichment (6-mer frequency, TF over GST control)"
same,binding signal,[10],"1.1 fold enrichment (6-mer frequency, TF over GST control)"
same,binding signal,[11],"1.14 fold enrichment (6-mer frequency, TF over GST control)"
same,binding signal,[12],"1.24 fold enrichment (6-mer frequency, TF over GST control)"
same,binding signal,[13],"1.2 fold enrichment (6-mer frequency, TF over GST control)"
same,binding signal,[14],"1.16 fold enrichment (6-mer frequency, TF over GST control)"
same,binding signal,[15],"1.14 fold enrichment (6-mer frequency, TF over GST control)"
same,binding signal,[16],"1.14 fold enrichment (6-mer frequency, TF over GST control)"
same,binding signal,[17],"1.27 fold enrichment (6-mer frequency, TF over GST control)"
same,binding signal,[18],"1.46 fold enrichment (6-mer frequency, TF over GST control)"
same,binding signal,[19],"1.11 fold enrichment (6-mer frequency, TF over GST control)"
